Experimental data taken from PubChem BioAssay AID1159580 (chemical genetic matrix, 2015).
Where “and” joins values, the source holds several entries; their conditions need not be identical. Equal values may be shown once. Screen size: about 5,500 compounds; about 2,000 (36%) were called active. Inconclusive results (about 18%) are left out. No stated cut-off is given here; in the data, active means normalized growth mostly below about 0.91 (no sharp cut-off); inconclusive means no clear call, values can overlap the other calls; inactive means mostly above about 0.92. Some of the results follow. More than one record can exist for a structure, and the calls need not agree.

Assay: chemical genetic growth profiling, strain panel (AID 1159580);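 further: tested at 20 µM; growth read once vehicle control cultures reached saturation at 30 °C; 1 = growth at the plate median or of vehicle wells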
Conditions: S. cerevisiae deletion strains, growth OD

Measured: normalized growth

CC(C)COCC(CN(Cc1ccccc1)c1ccccc1)N1CCCC1 (stereo not given)
0.587 (active) and 0.983 (inactive): locus YJL095W, strain BCK1, stronger effect = lower value
0.786 (active) and 0.987 (inactive): locus YGR078C, strain PAC10, stronger effect = lower value
0.771 (active) and 0.959 (inactive): locus YHR030C, strain SLT2, stronger effect = lower value
inactive: locus YAL021C, strain ccr4, stronger effect = lower value 0.962 | locus YAL026C, strain drs2, stronger effect = lower value 1.01 | locus YAL030W, strain snc1, stronger effect = lower value 1.03 | locus YAL040C, strain CLN3, stronger effect = lower value 1.09 | locus YBL061C, strain skt5, stronger effect = lower value 1.04 | locus YBR009C, strain hhf1, stronger effect = lower value 1 | locus YBR023C, strain chs3, stronger effect = lower value 1.02 | locus YBR171W, strain sec66, stronger effect = lower value 1.06 | locus YBR229C, strain ROT2, stronger effect = lower value 0.953 | locus YBR231C, strain swc5, stronger effect = lower value 1.01 | locus YBR279W, strain paf1, stronger effect = lower value 1.04 | locus YCL011C, strain gbp2, stronger effect = lower value 1.02 | locus YCL016C, strain dcc1, stronger effect = lower value 1.02 | locus YCL029C, strain bik1, stronger effect = lower value 0.978 | locus YCL061C, strain MRC1 (second series), stronger effect = lower value 1.01 | locus YCL061C, strain MRC1, stronger effect = lower value 1.02 | locus YCL069W, strain vba3, stronger effect = lower value 1.05 | locus YCR088W, strain abp1, stronger effect = lower value 1.04 | locus YDL005C, strain med2, stronger effect = lower value 1.05 | locus YDL035C, strain GPR1, stronger effect = lower value 0.864 | locus YDL040C, strain nat1, stronger effect = lower value 1.02 | locus YDL101C, strain DUN1, stronger effect = lower value 0.926 | locus YDL134C, strain PPH21, stronger effect = lower value 0.9 | locus YDL185W, strain tfp1, stronger effect = lower value 0.978 | locus YDL192W, strain arf1, stronger effect = lower value 0.977 | locus YDR001C, strain nth1, stronger effect = lower value 1.03 | locus YDR069C, strain doa4, stronger effect = lower value 1.02 | locus YDR101C, strain arx1, stronger effect = lower value 0.929 | locus YDR137W, strain rgp1, stronger effect = lower value 1.1 | locus YDR150W, strain NUM1, stronger effect = lower value 0.965 | locus YDR159W, strain sac3, stronger effect = lower value 1.03 | locus YDR195W, strain ref2 1.07 | locus YDR297W, strain sur2, stronger effect = lower value 1.02 | locus YDR318W, strain mcm21, stronger effect = lower value 0.947 | locus YDR334W, strain swr1, stronger effect = lower value 1.03 | locus YDR335W, strain msn5, stronger effect = lower value 1.06 | locus YDR392W, strain spt3, stronger effect = lower value 0.934 | locus YEL003W, strain gim4, stronger effect = lower value 1.04 | locus YEL037C, strain rad23, stronger effect = lower value 1.03 | locus YEL061C, strain CIN8 (second series), stronger effect = lower value 1.03 | locus YEL061C, strain CIN8, stronger effect = lower value 0.973 | locus YER002W, strain NOP16, stronger effect = lower value 1.02 | locus YER015W, strain faa2, stronger effect = lower value 1.01 | locus YER016W, strain bim1, stronger effect = lower value 1.02 | locus YER110C, stronger effect = lower value 0.96 | locus YER111C, strain swi4, stronger effect = lower value 1.06 | locus YER155C, strain BEM2 (second series), stronger effect = lower value 0.884 | locus YER155C, strain BEM2, stronger effect = lower value 1.02 | locus YER167W, strain BCK2, stronger effect = lower value 0.958 | locus YFR010W, strain ubp6, stronger effect = lower value 0.998 | locus YGL078C, strain dbp3, stronger effect = lower value 0.978 | locus YGL167C, strain pmr1, stronger effect = lower value 1.04 | locus YGL173C, strain kem1, stronger effect = lower value 1.01 | locus YGL227W, strain vid30, stronger effect = lower value 1.03 | locus YGL240W, strain doc1, stronger effect = lower value 0.99 | locus YGL253W, strain hxk2, stronger effect = lower value 1.05 | locus YHR013C, strain ard1, stronger effect = lower value 1.03 | locus YHR027C, strain rpn1, stronger effect = lower value 1 | locus YHR079C, strain IRE1 (second series), stronger effect = lower value 0.972 | locus YHR079C, strain IRE1, stronger effect = lower value 0.998 | locus YHR094C, strain hxt1, stronger effect = lower value 0.987 | locus YHR129C, strain ARP1, stronger effect = lower value 0.949 | locus YHR142W, strain chs7, stronger effect = lower value 1.04 | locus YHR200W, strain rpn10, stronger effect = lower value 0.975 | locus YIL073C, strain SPO22, stronger effect = lower value 1.3 | locus YIL125W, strain kgd1, stronger effect = lower value 0.991 | locus YIR030C, strain dcg1, stronger effect = lower value 0.98 | locus YJL092W, strain hpr5, stronger effect = lower value 1.01 | locus YJL095W, strain BCK1 (second series), stronger effect = lower value 1 | locus YJL115W, strain asf1, stronger effect = lower value 1.04 | locus YJL129C, strain trk1, stronger effect = lower value 1.06 | locus YJL134W, strain LCB3, stronger effect = lower value 0.988 | locus YJL154C, strain vps35, stronger effect = lower value 1.04 | locus YJL164C, strain tpk1, stronger effect = lower value 1.01 | locus YJL166W, strain qcr8, stronger effect = lower value 1.01 | locus YJL168C, strain set2, stronger effect = lower value 0.989 | locus YJL187C, strain SWE1, stronger effect = lower value 1.03 | locus YJR043C, strain POL32, stronger effect = lower value 0.996 | locus YJR066W, strain TOR1, stronger effect = lower value 0.948
active: locus YAL013W, strain DEP1, stronger effect = lower value 0.871 | locus YBR021W, strain FUR4, stronger effect = lower value 0.594 | locus YDL074C, strain BRE1, stronger effect = lower value 0.694 | locus YDR162C, strain NBP2, stronger effect = lower value 0.802 | locus YDR388W, stronger effect = lower value 0.814 | locus YDR502C, strain sam2, stronger effect = lower value 0.914 | locus YGL086W, strain mad1, stronger effect = lower value 0.903 | locus YGL248W, strain PDE1, stronger effect = lower value 0.849 | locus YGR135W, strain pre9, stronger effect = lower value 0.849 | locus YGR229C, strain SMI1, stronger effect = lower value 0.434 | locus YGR252W, strain gcn5, stronger effect = lower value 0.734 | locus YIL066C, strain RNR3, stronger effect = lower value 0.809 | locus YJL187C, strain SWE1 (second series), stronger effect = lower value 0.801
